Source: PubChem BioAssay AID1159580 (chemical genetic matrix, 2015)
In all, about 5,500 compounds went through this assay and about 2,000 (36%) were called active. Not shown: some 18% with an inconclusive outcome. Rule as the data show it: active = normalized growth mostly below about 0.91 (no sharp cut-off); inconclusive = no clear call, values can overlap the other calls; inactive = mostly above about 0.92. The list shows a part of the results.

Assay: chemical genetic growth profiling, strain panel (AID 1159580);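 also: tested at 20 µM; growth read once vehicle control cultures reached saturation at 30 °C; 1 = growth at the plate median or of vehicle wells; lower values mean less growth of the strain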
Conditions: growth OD

Measured: normalized growth

CC(=O)N[C@@H](Cc1c[nH]c2ccccc12)C(N)=O
inactive: S. cerevisiae deletion strains, locus YJR075W, strain HOC1, hits give low values 0.959 | S. cerevisiae deletion strains, locus YKL009W, strain mrt4, hits give low values 1.01 | S. cerevisiae deletion strains, locus YKL068W, hits give low values 0.988 | S. cerevisiae deletion strains, locus YKL085W, strain MDH1 (second series), hits give low values 1.01 | S. cerevisiae deletion strains, locus YKL085W, strain MDH1, hits give low values 1.01 | S. cerevisiae deletion strains, locus YKL160W, strain elf1, hits give low values 1.02 | S. cerevisiae deletion strains, locus YKL190W, strain CNB1, hits give low values 0.979 | S. cerevisiae deletion strains, locus YKR001C, strain vps1, hits give low values 1.01 | S. cerevisiae deletion strains, locus YKR026C, strain gcn3, hits give low values 1.03 | S. cerevisiae deletion strains, locus YKR091W, strain srl3, hits give low values 1.01 | S. cerevisiae deletion strains, locus YLL001W, strain dnm1, hits give low values 1.03 | S. cerevisiae deletion strains, locus YLL026W, hits give low values 1.02 | S. cerevisiae deletion strains, locus YLL041C, strain sdh2, hits give low values 1.02 | S. cerevisiae deletion strains, locus YLR027C, strain aat2, hits give low values 1.03 | S. cerevisiae deletion strains, locus YLR039C, strain RIC1, hits give low values 0.972 | S. cerevisiae deletion strains, locus YLR058C, strain SHM2, hits give low values 0.993 | S. cerevisiae deletion strains, locus YLR102C, strain apc9, hits give low values 0.999 | S. cerevisiae deletion strains, locus YLR113W, strain HOG1, hits give low values 1.01 | S. cerevisiae deletion strains, locus YLR221C, strain rsa3, hits give low values 0.996 | S. cerevisiae deletion strains, locus YLR258W, strain gsy2, hits give low values 1.02 | S. cerevisiae deletion strains, locus YLR262C, strain YPT6 (second series), hits give low values 1.02 | S. cerevisiae deletion strains, locus YLR262C, strain YPT6, hits give low values 0.938 | S. cerevisiae deletion strains, locus YLR268W, strain sec22, hits give low values 0.96 | S. cerevisiae deletion strains, locus YLR320W, strain mms22, hits give low values 1.01 | S. cerevisiae deletion strains, locus YLR330W, strain CHS5, hits give low values 0.996 | S. cerevisiae deletion strains, locus YLR342W, strain FKS1 (second series), hits give low values 1.07 | S. cerevisiae deletion strains, locus YLR342W, strain FKS1, hits give low values 1.05 | S. cerevisiae deletion strains, locus YLR357W, strain rsc2, hits give low values 1.04 | S. cerevisiae deletion strains, locus YLR370C, strain arc18, hits give low values 1.02 | S. cerevisiae deletion strains, locus YLR371W, strain rom2, hits give low values 1.01 | S. cerevisiae deletion strains, locus YLR384C, strain iki3, hits give low values 1.03 | S. cerevisiae deletion strains, locus YLR418C, strain cdc73, hits give low values 0.984 | S. cerevisiae deletion strains, locus YML016C, strain PPZ1, hits give low values 0.995 | S. cerevisiae deletion strains, locus YML032C, strain rad52, hits give low values 1 | S. cerevisiae deletion strains, locus YML120C, strain ndi1, hits give low values 1.03 | S. cerevisiae deletion strains, locus YML124C, strain tub3, hits give low values 1.01 | S. cerevisiae deletion strains, locus YMR058W, strain fet3, hits give low values 0.997 | S. cerevisiae deletion strains, locus YMR078C, strain ctf18, hits give low values 1 | S. cerevisiae deletion strains, locus YMR125W, strain sto1, hits give low values 1.1 | S. cerevisiae deletion strains, locus YMR129W, hits give low values 1.02 | S. cerevisiae deletion strains, locus YMR205C, strain PFK2, hits give low values 1.02 | S. cerevisiae deletion strains, locus YMR223W, strain ubp8, hits give low values 1.01 | S. cerevisiae deletion strains, locus YMR231W, strain pep5, hits give low values 1.02 | S. cerevisiae deletion strains, locus YMR263W, strain SAP30, hits give low values 0.955 | S. cerevisiae deletion strains, locus YMR307W, strain GAS1, hits give low values 1.08 | S. cerevisiae deletion strains, locus YNL067W, strain RPL9B, hits give low values 0.966 | S. cerevisiae deletion strains, locus YNL071W, strain lat1, hits give low values 1.01 | S. cerevisiae deletion strains, locus YNL128W, strain TEP1, hits give low values 0.94 | S. cerevisiae deletion strains, locus YNL153C, strain GIM3, hits give low values 0.97 | S. cerevisiae deletion strains, locus YNL183C, strain NPR1, hits give low values 0.914 | S. cerevisiae deletion strains, locus YNL209W, strain ssb2, hits give low values 1.01 | S. cerevisiae deletion strains, locus YNL233W, strain BNI4, hits give low values 0.993 | S. cerevisiae deletion strains, locus YNL248C, strain rpa49, hits give low values 0.992 | S. cerevisiae deletion strains, locus YNL250W, strain rad50, hits give low values 0.989 | S. cerevisiae deletion strains, locus YNL271C, strain bni1, hits give low values 0.996 | S. cerevisiae deletion strains, locus YNL298W, strain CLA4, hits give low values 0.994 | S. cerevisiae deletion strains, locus YNL307C, strain MCK1, hits give low values 1.02 | S. cerevisiae deletion strains, locus YNL322C, strain KRE1 (second series), hits give low values 1.03 | S. cerevisiae deletion strains, locus YNL322C, strain KRE1, hits give low values 0.978 | S. cerevisiae deletion strains, locus YNR049C, strain mso1, hits give low values 1.02 | S. cerevisiae deletion strains, locus YNR052C, strain pop2, hits give low values 1.01 | S. cerevisiae deletion strains, locus YOL006C, strain TOP1, hits give low values 0.943 | S. cerevisiae deletion strains, locus YOL012C, strain htz1 0.796 | S. cerevisiae deletion strains, locus YOL147C, strain pex11, hits give low values 1 | S. cerevisiae deletion strains, locus YOR001W, strain rrp6, hits give low values 1.04 | S. cerevisiae deletion strains, locus YOR061W, strain CKA2, hits give low values 0.969 | S. cerevisiae deletion strains, locus YOR069W, strain VPS5, hits give low values 1 | S. cerevisiae deletion strains, locus YOR070C, strain gyp1, hits give low values 1.01 | S. cerevisiae deletion strains, locus YOR080W, strain dia2, hits give low values 1.03 | S. cerevisiae deletion strains, locus YOR083W, strain WHI5, hits give low values 1.03 | S. cerevisiae deletion strains, locus YOR106W, strain vam3, hits give low values 1.01 | S. cerevisiae deletion strains, locus YOR136W, strain idh2, hits give low values 1.01 | S. cerevisiae deletion strains, locus YOR144C, strain elg1, hits give low values 0.995 | S. cerevisiae deletion strains, locus YOR184W, strain ser1, hits give low values 1.02 | S. cerevisiae deletion strains, locus YOR231W, strain MKK1, hits give low values 1.01 | S. cerevisiae deletion strains, locus YOR265W, strain rbl2, hits give low values 1.03 | S. cerevisiae deletion strains, locus YOR270C, strain vph1, hits give low values 1 | S. cerevisiae deletion strains, locus YOR290C, strain snf2, hits give low values 1.01 | S. cerevisiae deletion strains, locus YOR316C, strain cot1, hits give low values 1 | S. cerevisiae deletion strains, locus YPL051W, strain arl3, hits give low values 1.02 | S. cerevisiae deletion strains, locus YPL055C, strain LGE1, hits give low values 0.932 | S. cerevisiae deletion strains, locus YPL078C, strain atp4, hits give low values 1.02 | S. cerevisiae deletion strains, locus YPL106C, strain sse1, hits give low values 1.04 | S. cerevisiae deletion strains, locus YPL240C, strain hsp82, hits give low values 1.02 | S. cerevisiae deletion strains, locus YPL241C, strain CIN2, hits give low values 0.989 | S. cerevisiae deletion strains, locus YPL256C, strain CLN2, hits give low values 0.999 | S. cerevisiae deletion strains, locus YPR119W, strain clb2, hits give low values 1 | S. cerevisiae deletion strains, locus YPR141C, strain kar3, hits give low values 0.981 | S. cerevisiae deletion strains, locus YPR163C, strain tif3, hits give low values 1.01 | S. cerevisiae deletion strains, locus YPR167C, strain met16, hits give low values 0.991 | S. cerevisiae deletion strains, strain wtn01, hits give low values 1 | S. cerevisiae strains, strain wild type, hits give low values 0.995
